Values joined by “and” are separate entries in the source; they are usually repeats but may differ in a detail not shown here. Identical values can stand only once. Inconclusive results are not listed. Active and inactive are the calls of the source. Unless noted, calls come from the whole dose curve; as a rule, active = well fitted curve in either direction with a large enough effect (not every such curve was filed as active); inconclusive = small, poorly fitted or top-dose-only effect, or another doubt; inactive = flat fitted curve, though single readings scatter.
Tested on: not listed separately
Assay: AP1 Signaling Pathway (AID 357);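 note: ME-180 reporter cells stimulated with EGF at its EC50 level; % is set by controls: 0 for no effect and ±100 for the full control effect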
Conditions: ME-180 (cervical carcinoma) AP-1-bla reporter, EGF-induced, beta-lactamase ratio, 5 h; at 7.69 µM (top of the series) unless noted
How it was run: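 Beta-lactamase reporter under AP-1 response element, ME-180 background. Stimulus: EC50 EGF. Compound exposure 5 h, 37 °C. Detection: CCF4, 2.5 h RT, 460/530 nm. Values: AC50 from titration.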

| Structure (SMILES) | activity change, negative = inhibition |
| --- | --- |
| COCCn1c(=O)c(C)nc2cnc(Nc3ccccc3)nc21 | -18.1% (inactive) |
| COc1cccc(Cn2c(=O)cnc3cnc(N4CCN(C)CC4)nc32)c1 | -3.06% (inactive) |
| Cc1ccccc1-c1ccc2ncnc(N3CCN(C)CC3)c2c1 | 25.8% (inactive) |
| CN(C)CC/C=C1\c2ccccc2CSc2ccccc21 | 28.4% [at 17.2 µM] (inactive) |
| COC(=O)C1=CO[C@@H](C)[C@H]2CN3CCc4c([nH]c5ccccc45)[C@@H]3C[C@H]12 | -20.4% [at 17.2 µM] (inactive) and -6.91% [at 17.2 µM] (inactive) |
| N#Cc1ccccc1-c1ccc2ncnc(NCc3cccs3)c2c1 | -0.438% (inactive) |
| COc1ccccc1CNc1cc(-c2cccc(C#N)c2)ncn1 | -5.31% (inactive) |
| CC(C)N1CCN(c2ccc(OC[C@@H]3CO[C@@](Cn4cncn4)(c4ccc(Cl)cc4Cl)O3)cc2)CC1 | 0.955% [at 17.2 µM] (inactive) |
| Cc1nc2cnc(N3CCN(C)CC3)nc2n(C[C@H]2CCCO2)c1=O | -19.6% (inactive) |
| CC(C)(S)[C@H](N)C(=O)O | 1.59% (inactive) |
| CC12CC[C@@H]3c4ccc(OS(=O)(=O)O)cc4CC[C@H]3C1CCC2=O (stereo partly drawn) | 19.9% [at 17.2 µM] (inactive) |
| FC(F)(F)c1ccccc1-c1ccc2ncnc(NCc3cccs3)c2c1 | 13.7% (inactive) |
| C[C@@H]1CCC[C@H](C)N1NC(=O)c1ccc(Cl)c(S(N)(=O)=O)c1 | 2.6% [at 17.2 µM] (inactive) and 10.6% [at 17.2 µM] (inactive) |
| COc1cccc(Cn2c(=O)c(C)nc3cnc(Nc4cccc(OC)c4)nc32)c1 | -28.7% (inactive) |
| Cc1cnc(CNc2ncnc3ccc(-c4ccccc4C(F)(F)F)cc23)cn1 | 15.7% (inactive) |
| CN1CCN(c2ccnc(-c3ccc(N(C)C)cc3)n2)CC1 | -4.67% (inactive) |

Target: Cytochrome P450 1A2 (Homo sapiens) (UniProt P05177)
Sequence (P05177 whole entry, looked up): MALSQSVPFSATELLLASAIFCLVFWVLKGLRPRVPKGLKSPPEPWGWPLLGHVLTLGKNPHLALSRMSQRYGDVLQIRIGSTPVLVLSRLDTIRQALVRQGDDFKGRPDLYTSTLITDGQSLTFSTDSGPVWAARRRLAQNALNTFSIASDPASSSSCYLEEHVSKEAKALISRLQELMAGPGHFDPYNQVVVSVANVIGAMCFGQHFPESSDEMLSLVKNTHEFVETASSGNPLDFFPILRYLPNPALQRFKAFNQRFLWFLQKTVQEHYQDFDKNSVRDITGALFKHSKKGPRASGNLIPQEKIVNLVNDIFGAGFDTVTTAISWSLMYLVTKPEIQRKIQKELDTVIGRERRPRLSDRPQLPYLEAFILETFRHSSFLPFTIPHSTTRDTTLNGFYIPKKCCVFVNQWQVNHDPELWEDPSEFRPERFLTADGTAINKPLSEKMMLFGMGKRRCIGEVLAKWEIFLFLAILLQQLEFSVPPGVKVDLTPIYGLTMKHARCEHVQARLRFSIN
Assay: p450-cyp1a2 (AID 410; calls by dose curve; note: potency is the fitted concentration of half-maximal effect;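 for activity change, negative = inhibition: -100% = full effect of reference inhibitor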)
Conditions: recombinant CYP1A2, luciferin-ME demethylation, luminescence; series mostly up to 57 µM
How it was run: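 Luminescent demethylation readout: Luciferin-ME (100uM, equal to Km) turned over by 20nM CYP1A2 for 60 min at room temperature after NADPH regeneration addition, following 10 min compound preincubation. Normalization used 57 uM furafylline as full inhibition.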

| Structure (SMILES) | Potency |
| --- | --- |
| N#Cc1cccc(-c2ccc3ncnc(NCc4ccccc4)c3c2)c1 | 0.1 µM (active) |
| COc1ncc2nc(-c3cccs3)c(=O)n(C)c2n1 | 2 µM (active) |
| Cc1ccccc1-c1ccc2ncnc(N3CCN(C)CC3)c2c1 | 3.16 µM (active) |
| COc1ccccc1-c1ccc2ncnc(Nc3ccccc3)c2c1 | 2.51 µM (active) |
| CN(C)CC/C=C1\c2ccccc2CSc2ccccc21 | inactive |
| COc1ccccc1CNc1cc(-c2cccc(C#N)c2)ncn1 | 3.98 µM (active) |
| CC(C)N1CCN(c2ccc(OC[C@@H]3CO[C@@](Cn4cncn4)(c4ccc(Cl)cc4Cl)O3)cc2)CC1 | inactive |
| FC(F)(F)c1ccccc1-c1ccc2ncnc(N3CCOCC3)c2c1 | 0.251 µM (active) |
| COc1ccccc1-c1ccc2ncnc(NCCN3CCOCC3)c2c1 | 15.8 µM (active) |
| C[C@@H]1CCC[C@H](C)N1NC(=O)c1ccc(Cl)c(S(N)(=O)=O)c1 | inactive |
| Cc1cnc(CNc2ncnc3ccc(-c4ccccc4C(F)(F)F)cc23)cn1 | 12.6 µM (active) |
| CN1CCN(c2ccnc(-c3ccc(N(C)C)cc3)n2)CC1 | 0.794 µM (active) |

Reference: PubChem BioAssay (NCATS)
